Results: PubChem BioAssay AID488969 (Vanderbilt High Throughput Screening Facility, 2010)
Whole data set: some 110,000 compounds, median “z-score” near -0.1, cut for the highest 2% near 2. The list comes from a sample in which the highest values are over-represented; it also holds similar structures and randomly drawn compounds. Calls of active or inactive are those of the source.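 Rule for the calls: active = z-score in the third read window above 3 or below -3; inactive = the rest.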

biological target: Metabotropic glutamate receptor 8 (Rattus norvegicus) (UniProt P70579); experiment: mGluR8 Gi/Go-coupled signaling modulation – cell-based, rat, thallium flux, HTS, primary screen (AID 488969); conditions: HEK293 rat mGluR8, GIRK (G protein-gated inwardly rectifying potassium channel) thallium flux, FluoZin2; at 10 µM; stronger effect = higher value; submaximal glutamate (EC20) added with thallium
Sequence (P70579 whole entry, looked up): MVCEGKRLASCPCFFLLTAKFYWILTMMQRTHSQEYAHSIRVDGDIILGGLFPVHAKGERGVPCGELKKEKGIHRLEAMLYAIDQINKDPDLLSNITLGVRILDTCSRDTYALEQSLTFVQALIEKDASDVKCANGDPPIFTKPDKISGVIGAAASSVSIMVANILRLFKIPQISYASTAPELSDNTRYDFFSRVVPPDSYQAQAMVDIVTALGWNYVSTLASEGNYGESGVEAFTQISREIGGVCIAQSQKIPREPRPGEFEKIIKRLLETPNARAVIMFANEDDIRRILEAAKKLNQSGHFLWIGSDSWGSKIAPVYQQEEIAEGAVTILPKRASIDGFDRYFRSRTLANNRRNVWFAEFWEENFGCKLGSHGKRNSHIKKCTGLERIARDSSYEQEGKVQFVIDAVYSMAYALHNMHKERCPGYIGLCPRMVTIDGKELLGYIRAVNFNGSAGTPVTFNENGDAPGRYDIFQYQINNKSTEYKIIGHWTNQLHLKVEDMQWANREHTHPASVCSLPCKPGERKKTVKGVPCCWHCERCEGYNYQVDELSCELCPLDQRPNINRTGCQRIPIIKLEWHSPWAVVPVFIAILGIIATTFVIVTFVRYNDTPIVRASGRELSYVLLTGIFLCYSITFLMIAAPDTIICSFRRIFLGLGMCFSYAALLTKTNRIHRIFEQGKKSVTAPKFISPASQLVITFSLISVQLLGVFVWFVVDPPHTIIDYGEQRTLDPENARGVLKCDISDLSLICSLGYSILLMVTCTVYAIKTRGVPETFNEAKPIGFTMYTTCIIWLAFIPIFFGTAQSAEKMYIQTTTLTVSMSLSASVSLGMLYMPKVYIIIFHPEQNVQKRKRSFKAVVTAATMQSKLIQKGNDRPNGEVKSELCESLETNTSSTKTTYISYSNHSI

Point of comparison: `Cc1cc([N+](=O)[O-])c(C(C)(C)C)cc1N`, z-score 1.32. Against it:
- COc1ccc(CCNC(=O)Cc2cc(OC)c(OC)cc2[N+](=O)[O-])cc1OC — lower, -0.376
- COCC(=O)Nc1nnc(COc2ccc(Cl)cc2)s1 — lower, 0.279
- COc1ccc(C2c3c(ccc4ccccc34)Oc3ncn4nc(Cc5ccc(OC)c(OC)c5)nc4c32)cc1 (stereo unspecified) — lower, -0.169
- Cc1cc(=O)oc(C)c1C(=O)N1CCN(C(c2ccccc2)c2ccccc2)CC1 — lower, 0.596
- CN(C)C(=O)C(=O)c1cccn1-c1ccccc1C#N — lower, 0.429
- CCOC(=O)C1CCCN(C(=O)c2sc3nc(C)nc(N(CC)CC)c3c2C)C1 (stereo unspecified) — lower, -0.328
- COc1ccccc1CC(=O)N1CCN(c2cccc(C(F)(F)F)c2)CC1 — lower, 0.359
- Cc1ccc(/C=C/C(=O)N2CCN(c3cccc(C(F)(F)F)c3)CC2)cc1 — lower, -0.0624
- CCc1c(C(=O)Nc2nnc(C3CC3)s2)csc1C — lower, 1.09
- CC(C)(C)c1ccc(OCc2ccc(C(=O)N/N=C/c3ccc([N+](=O)[O-])cc3)o2)cc1 — lower, -0.4
- CN1CCC(=NNC(=O)C(=O)NC2CCCCC2)CC1 — higher, 2.04
- CN1CCC(=NNC(=O)C(=O)NC2CCCC2)CC1 — lower, -0.0552
- O=C(NN=C1CCCCCCC1)C(=O)NC1CCCCC1 — lower, 0.327
- O=C(Cn1[nH]c(=O)c2ccccc2c1=O)NC1CCCCCC1 — lower, 0.0122
- CCOC(=O)C1[C@H]2C(=O)N(C(C)c3ccc(OC)cc3)C[C@]23C=C[C@H]1O3 (stereo partly specified) — lower, 0.209
- CCCOC(=O)C1[C@H]2C(=O)N(C(C)c3ccc(OC)cc3)C[C@]23C=C[C@H]1O3 (stereo partly specified) — lower, 0.656
- CC(C)(NC(=O)N1CCOCC1)c1cccc(C(C)(C)NC(=O)N2CCOCC2)c1 — lower, -0.126
- Cc1cc(C)c2cc(C)c3nnc(SCC(=O)NCc4ccc5c(c4)OCO5)n3c2c1 — lower, -0.513
- COc1ccccc1CCNCc1ccc(OC)c(OCc2ccccc2)c1 — lower, 0.696
- COc1cccc(CNCCc2c[nH]c3ccccc23)c1OCc1ccccc1 — the same, 1.32
- COc1cccc(CNn2cnnc2)c1OCc1ccc(F)cc1 — lower, -0.661
- COc1cc(CNCCc2c[nH]c3ccccc23)ccc1OCc1ccccc1F — lower, 0.911
- COc1cccc(CNCCc2c[nH]c3ccccc23)c1OCc1ccc(F)cc1 — higher, 2.04
- Cc1cccc(N2CCN(C(=O)COc3ccc4c(c3)CCC4)CC2)c1C — lower, -0.161
- CC1(C)NC(=O)N(CCSc2ccc(Cl)cc2)C1=O — lower, -0.257
- CCC(Sc1n[nH]c(=O)[nH]c1=O)C(=O)OCc1ccccc1 (stereo unspecified) — lower, 0.193
- O=C(NCc1ccc(F)cc1)c1cc(S(=O)(=O)N2CCOCC2)ccc1F — lower, 0.0221
- Cc1ccc(S(=O)(=O)NCC(=O)N(CC(=O)NCc2ccco2)Cc2ccc3c(c2)OCO3)cc1 — lower, -0.622
- O=C(COC(=O)CCCSc1nc2ccccc2[nH]1)NC(=O)NC1CCCC1 — lower, -0.664
- c1ccc(OCCSc2nc3ccccc3[nH]2)cc1 — higher, 2.69
- O=c1[nH]c(SCCOc2ccccc2)nc2ccccc12 — lower, -0.359
- Fc1cccc(F)c1CSc1nc2ccccc2[nH]1 — lower, -0.786
- COc1ccc(CSc2nc3ccccc3[nH]2)cc1 — lower, 0.53
- Fc1ccccc1CSc1nc2ccccc2[nH]1 — lower, 0.129
- COC(=O)c1cccc(CSc2nc3ccccc3[nH]2)c1 — lower, 0.475
- C=CCNC(=O)NC(=O)COC(=O)CCCSc1nc2ccccc2[nH]1 — lower, -0.828
- COc1cccc(CSc2nc3ccccc3[nH]2)c1 — higher, 2.68
- Cc1cccc(OCCCSc2nc3ccccc3[nH]2)c1 — lower, 0.357
- C/C(=N\Nc1cc(-c2ccccc2)nc(-c2ccc(Br)cc2)n1)c1cccc(N)c1 — lower, -0.0597
- CN1CCN(C(=O)c2ccc(CS(=O)(=O)c3c(Cl)cccc3Cl)o2)CC1 — lower, 0.504
- Nn1c(SCC(=O)Nc2ccc3c(c2)OCCO3)nnc1-c1ccccn1 — lower, -0.0196
- COCCN1C(=O)C(=O)/C(=C(/O)c2ccc(S(=O)(=O)N3CCOCC3)cc2)C1c1ccc(C(C)C)cc1 (stereo unspecified) — lower, 0.0253
- COc1ccc(NC(=O)CCS(=O)(=O)c2ccccc2)c(OC)c1 — lower, 0.256
- C=CCNC(=S)N/N=C/c1cn(-c2ccccc2)nc1-c1ccc(OC)cc1 — lower, -0.184
- O=C(N/C=C\c1ccccc1)NCc1ccc(Cl)cc1 — lower, 0.197
- COc1ccc(C(=O)N(Cc2ccccc2)Cc2cc3cc4c(cc3[nH]c2=O)OCCO4)cc1 — lower, 0.201
- COc1cccc(C2c3c(oc4ccc(F)cc4c3=O)C(=O)N2CCN2CCOCC2)c1OC (stereo unspecified) — lower, -0.574
- C=CCNc1cnn(CC(C)=O)c(=O)c1Br — lower, -0.0909
- C=CCn1c(CCNC(=O)c2cccs2)nnc1SCC(=O)c1ccc(Cl)cc1 — lower, -0.334
- CCOc1cc2c(cc1C(C)(C)C)NC(=O)CS2 — lower, -0.538
- CCOC(=O)C1=C(c2ccccc2)Nc2c(c(=O)n(C)c(=O)n2C)C1c1ccc(O)c(OC)c1 (stereo unspecified) — lower, 0.108
- CCOc1ccc(OCCSc2nc3ccccc3c(=O)[nH]2)cc1 — lower, -0.398
- CCCOc1ccc(CSc2nc3ccccc3[nH]2)cc1 — lower, 1.22
- O=C(CCSCCC(=O)NCc1ccco1)NCc1ccco1 — lower, -0.212
- Cc1ccc2c(c1)/C(=N/OS(=O)(=O)c1ccccc1)CCS2 — lower, -0.0781
- COc1ccc(C(=O)Nn2cnnc2)cc1 — lower, -0.00169
- Cc1ccc(C(=O)NC(=S)Nn2cnnc2)cc1 — lower, -0.262
- O=C(Cn1c(=O)oc2ccccc21)Nc1nnc(N2CCCCCC2)s1 — lower, -0.181
- O=C1CSC(=Nc2ccccc2)N1 — lower, -0.108
- Cc1ccc(N=C2NC(=O)CS2)cc1 — higher, 2.26
- Cc1cccc(N=C2NC(=O)CS2)c1 — lower, 0.297
- CCc1ccc(C(C)NC(=O)c2cc(C)oc2C)cc1 (stereo unspecified) — lower, -0.386
- COc1cc(/C=N/NC(=O)c2ccc([N+](=O)[O-])cc2Cl)cc(Br)c1O — lower, 0.0738

In the case of `Cc1ccc(CC(=O)N2CCN(c3cccc(C(F)(F)F)c3)CC2)cc1`, the z-score is reported as 6.97 (active).
For `COc1ccc(C(C)N2CC34C=CC(O3)C(C(=O)OCC(C)C)C4C2=O)cc1` (stereo unspecified), the z-score was 5.16 (active).
`COc1cc(CNCCc2c[nH]c3ccccc23)ccc1OCc1ccc(F)cc1` was tested, and the z-score was 3.41 (active).
For `Fc1ccc(CSc2nc3ccccc3[nH]2)c2ccccc12`, the z-score was 10.7 (active).
For `CCNC(=O)NC(=O)COC(=O)CCCSc1nc2ccccc2[nH]1`, the z-score was 3.23 (active).
For `CCOc1ccc(OCCSc2nc3ccccc3[nH]2)cc1`, the z-score was 3.67 (active).
`CC(C)(C)c1ccc(C(=O)NC(=S)Nn2cnnc2)cc1` was tested, and the z-score was 3.11 (active).
